Experimental data taken from the supplement of paper PMC8728848.
The sample as a whole holds a higher share of the strongest signals than the screen did.

What was measured:
Assay in all cases: glycan array binding signal (z-score within array); higher = stronger binding
Details in all cases: glycan notation: IUPAC condensed, linker removed
[1] = molecular target: Fuc(a1-2)Gal(b1-3)GlcNAc(b1-3)Gal(b1-4)Glc
Method in brief: (§1)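 Glycan array binding is given as a within-array Z-score, which can be read as non-binding when negative. The arrays, 3228 of them, came from the Consortium for Functional Glycomics database and were retained only where the protein sequence was available. Z-scores were averaged across arrays of the same protein sequence at different concentrations or buffers and across linkers.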

[2] = molecular target: Fuc(a1-2)Gal(b1-3)GlcNAc6S
Method in brief: as §1

[3] = molecular target: Fuc(a1-2)Gal(b1-3)[Fuc(a1-4)]GlcNAc(b1-2)Man(a1-3)[Fuc(a1-2)Gal(b1-3)[Fuc(a1-4)]GlcNAc(b1-2)Man(a1-6)]Man(b1-4)GlcNAc(b1-4)[Fuc(a1-6)]GlcNAc(b1-4)[Fuc(a1-6)]GlcNAc
Method in brief: as §1

[4] = molecular target: Fuc(a1-2)Gal(b1-4)GlcNAc(b1-2)Man
Method in brief: as §1

[5] = molecular target: Fuc(a1-2)Gal(b1-4)GlcNAc(b1-3)[Fuc(a1-2)Gal(b1-4)GlcNAc(b1-6)]GalNAc
Method in brief: as §1

[6] = molecular target: Fuc(a1-2)Gal(b1-4)GlcNAc(b1-6)GalNAc
Method in brief: as §1

[7] = molecular target: Fuc(a1-2)Gal(b1-4)[Fuc(a1-3)]GlcNAc(b1-3)Gal(b1-4)[Fuc(a1-3)]GlcNAc(b1-3)Gal(b1-4)[Fuc(a1-3)]GlcNAc
Method in brief: as §1

[8] = molecular target: Fuc(a1-2)Gal6S(b1-4)Glc
Method in brief: as §1

[9] = molecular target: Fuc(a1-2)[Gal(a1-3)]Gal(b1-4)GlcNAc(b1-3)[Fuc(a1-2)[Gal(a1-3)]Gal(b1-4)GlcNAc(b1-6)]GalNAc
Method in brief: as §1

[10] = molecular target: Fuc(a1-2)[Gal(a1-3)]Gal(b1-4)[Fuc(a1-3)]GlcNAc(b1-3)GalNAc
Method in brief: as §1

[11] = molecular target: Fuc(a1-2)[GalNAc(a1-3)]Gal
Method in brief: as §1

[12] = molecular target: Fuc(a1-2)[GalNAc(a1-3)]Gal(b1-3)GlcNAc(b1-3)GalNAc
Method in brief: as §1

[13] = molecular target: Fuc(a1-2)[GalNAc(a1-3)]Gal(b1-4)[Fuc(a1-3)]GlcNAc(b1-3)GalNAc
Method in brief: as §1

[14] = molecular target: Fuc(a1-3)[GalNAc(b1-4)]GlcNAc
Method in brief: as §1

[15] = molecular target: Gal(a1-3)Gal(b1-4)GlcNAc(b1-2)Man
Method in brief: as §1

[16] = molecular target: Gal(a1-3)Gal(b1-4)GlcNAc(b1-2)Man(a1-3)[Gal(a1-3)Gal(b1-4)GlcNAc(b1-2)Man(a1-6)]Man(b1-4)GlcNAc(b1-4)GlcNAc
Method in brief: as §1

[17] = molecular target: Gal(a1-4)Gal(b1-4)Glc
Method in brief: as §1

[18] = molecular target: Gal(b1-3)Gal
Method in brief: as §1

[19] = molecular target: Gal(b1-3)GalNAc(b1-4)Gal(b1-4)Glc
Method in brief: as §1

[20] = molecular target: Gal(b1-3)GlcNAc(b1-2)Man
Method in brief: as §1

[21] = molecular target: Gal(b1-3)GlcNAc(b1-3)GalNAc
Method in brief: as §1

[22] = molecular target: Gal(b1-3)[Fuc(a1-4)]GlcNAc(b1-6)GalNAc
Method in brief: as §1

[23] = molecular target: Gal(b1-4)Gal
Method in brief: as §1

[24] = molecular target: Gal(b1-4)GlcNAc(b1-2)Man(a1-6)[Man(a1-3)]Man(b1-4)GlcNAc(b1-4)GlcNAc
Method in brief: as §1

[25] = molecular target: Gal(b1-4)GlcNAc(b1-3)Gal(b1-3)GalNAc
Method in brief: as §1

[26] = molecular target: Gal3S(b1-4)[Fuc(a1-3)]Glc6S
Method in brief: as §1

[27] = molecular target: Gal3S6S(b1-4)GlcNAc
Method in brief: as §1

[28] = molecular target: Gal3S6S(b1-4)GlcNAc6S
Method in brief: as §1

[29] = molecular target: Gal6S(b1-4)GlcNAc6S
Method in brief: as §1

[30] = molecular target: GalNAc(a1-3)Gal
Method in brief: as §1

B1: TAL6-6LysM (Trichoderma atroviride) (protein)
chain: AASKLGVPQPAQRDQVNCQLYAVQPNDNCIDISSKNNITYAQLLSWNPSLSSTCSNLASLNSSSICVSNPKGTFSISSNTVGATDIATTTAPVPSPTLDQTTSRCAKYYQVSDGDDCSHLTAQFAITLKDFIFLNSEVWQNCTNLELGYYYCVEPVGYISTYPGYLPTATTKPFNQTSATSLPYDGDPWARFSSNSSVIPIANGTRVDCYSYVYVKNLTENLFADCWNMASMYEITREELVLWNPSLGNDGSSGSNLSGAEASQVASSIAIPTTAPSSITTNLYTYPCTVAANISYCVALVSSTGALPTNTAPPGPHASGEISNCTAWFAPEAYDTCKSILDIFEMSFANFYKMNPSVGPDCSGLAVGTNYCVSTYPNGEDPNDDWDGDDSIPSISPTGIITPTPTQSGMVSNCNKFYDVHSNDGCSAIASSQHVDLSSLYKWNPAIKTDCSGLQASVYVCIGILTTSMSTTSKLPTTTSKPSTTSKPPTGITTPTPTQSGMVKNCNKFYDVHSGDGCSAIASSQKVNLSSFYLWNPAVKTDCSGLQASVFVCIGTLTTSMSTTTSKLPTTTSKPSTTSKPPTGIITPTPTQNGMVKNCNKFYDVHSGDGCSAIASSQKVNLSSFYLWNPAVKTDCSGLQASVFVCVGTATTTTAAGITTPTPTQSGMVSGCNKFYDVHAGDGCSAIASSQKIALSSLYKWNPAVKTDCSGLQASVYICIGVGNAAAARVTGAAASFLEQKLISEEDLNSAVDHHHHHH
- glycan array binding signal (z-score) [1]: -0.234
- glycan array binding signal (z-score) [2]: 0.906
- glycan array binding signal (z-score) [3]: 0.449
- glycan array binding signal (z-score) [4]: -0.377
- glycan array binding signal (z-score) [5]: -0.205
- glycan array binding signal (z-score) [6]: 3.12
- glycan array binding signal (z-score) [7]: 2.68
- glycan array binding signal (z-score) [8]: -0.385
- glycan array binding signal (z-score) [9]: -0.724
- glycan array binding signal (z-score) [10]: 0.955
- glycan array binding signal (z-score) [11]: -0.757
- glycan array binding signal (z-score) [12]: 0.204
- glycan array binding signal (z-score) [13]: -0.108
- glycan array binding signal (z-score) [14]: 2.99
- glycan array binding signal (z-score) [15]: 0.538
- glycan array binding signal (z-score) [16]: 0.08
- glycan array binding signal (z-score) [17]: 2.69
- glycan array binding signal (z-score) [18]: -0.192
- glycan array binding signal (z-score) [19]: -0.503
- glycan array binding signal (z-score) [20]: 3.66
- glycan array binding signal (z-score) [21]: -0.729
- glycan array binding signal (z-score) [22]: 1.02
- glycan array binding signal (z-score) [23]: -0.397
- glycan array binding signal (z-score) [24]: 0.445
- glycan array binding signal (z-score) [25]: -0.573
- glycan array binding signal (z-score) [26]: 2.96
- glycan array binding signal (z-score) [27]: 2.51
- glycan array binding signal (z-score) [28]: 3
- glycan array binding signal (z-score) [29]: -0.018
- glycan array binding signal (z-score) [30]: 2.44
